From the supplement of paper PMC10338343 come the findings set out here.

For experiment [1], the system named is MILI (PIWIL2) piRISC loaded with L1MC piRNA (26 nt). Briefly: pre-steady-state target cleavage rate (min^-1); guide: L1MC piRNA 5'p-UAACUAAAUACUAUGCAAGCUGUAGG; higher = faster piRNA-guided slicing of the target. The essentials:
(§1)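 With or without 500 nM GTSF1 partner protein, 1 nM active affinity-purified piRISC carrying one synthetic guide was mixed with 0.1 nM transcribed, DNA-blocked target RNA library in HEPES–potassium acetate buffer at 33 °C for 0–8 or 0–960 min. Uncleaved targets were sequenced and normalised to depth and to weakly complementary targets, three trials were pooled, and k3 was capped at 0.0001 min^-1. The pre-steady-state cleavage rate came from a burst-and-steady-state fit.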

Experiment [2] has as its system EfPiwi piRISC loaded with L1MC piRNA (26 nt). Description: pre-steady-state target cleavage rate (min^-1); auxiliary factor: 500 nM Ephydatia muelleri Gtsf1; guide: L1MC piRNA 5'p-UAACUAAAUACUAUGCAAGCUGUAGG; MIWI and MILI are mouse PIWI proteins and EfPiwi is from a freshwater sponge; tags in brackets are library labels; higher = faster piRNA-guided slicing of the target. In outline:
as §1

Where [3] appears, read: auxiliary factor: 500 nM mouse GTSF1.
Where [4] appears, read: auxiliary factor: none (no GTSF1).

± gives the standard deviation.

As for UCCUGGAUGUGCUUGCAUAGUACUUUAGUUA, the “pre-steady-state target cleavage rate” value in experiment [1] (setting [3]) was determined as 0.0231 ± 0.0092; in experiment [1] (setting [4]), 0.00627 ± 0.0028; in experiment [2], 0.0126 ± 0.0061.
As for UCCUCCUAGAGCUAGCAUAGUAUUUAGUUA, the “pre-steady-state target cleavage rate” value in experiment [1] (setting [3]) is 0.218 ± 0.015; in experiment [1] (setting [4]), 0.00391 ± 0.0022; in experiment [2], 0.0136 ± 0.0043.
For UCCUGCUACUGCUUGCUUAGUAUUUAGUUA the same measures were 0.202 ± 0.022, 0.00589 ± 0.002 and 0.0076 ± 0.0022.
On the same counts, the results for UCCUGGUACAGCUGUGCAUAGUAUUUAGUUA are 0.238 ± 0.019, 0.0118 ± 0.0046 and 0.00903 ± 0.0034.
For UCCUCCUACAGCUUGCAUAGUUUUUAGUUA the same measures were 0.0632 ± 0.011, 0.00455 ± 0.0023 and 0.00894 ± 0.003.
In the case of UCCUGGAUCAGCUUGCAUAGUACUUAGUUA, the “pre-steady-state target cleavage rate” value in experiment [1] (setting [3]) was determined as 0.237 ± 0.018; in experiment [1] (setting [4]), 0.00683 ± 0.0023; in experiment [2], 0.0145 ± 0.0031.
For UCCUGGUUCAGCUUGCAUAGUAAUUAGUUA the same measures were 0.235 ± 0.024, 0.00723 ± 0.0031 and 0.0107 ± 0.0037.
Turning to UCCUGGAACAGCUUCGAUAGUAUUUAGUUA, the “pre-steady-state target cleavage rate” value is 0.262 ± 0.015 in experiment [1] (setting [3]), 0.00483 ± 0.0022 in experiment [1] (setting [4]) and 0.00251 ± 0.0023 in experiment [2].
As to UCCUGCUACAGCAUGCAUAGUAUUUAGUUA, the “pre-steady-state target cleavage rate” value in experiment [1] (setting [3]) came to 0.353 ± 0.022; in experiment [1] (setting [4]), 0.00853 ± 0.003; in experiment [2], 0.0124 ± 0.0037.
On the same counts, the results for UCCUGGAUCAGAUUGCAUAGUAUUUAGUUA are 0.205 ± 0.013, 0.00667 ± 0.002 and 0.0613 ± 0.011.
Take UCCUGGUAGAGCUUGCAUAGUAUUUAGUUA: the figures for the “pre-steady-state target cleavage rate” value in experiment [1] (setting [3]), in experiment [1] (setting [4]) and in experiment [2] were 0.245 ± 0.015, 0.00842 ± 0.0022 and 0.0138 ± 0.0044, respectively.
Consider UCCUGGAUGUCCCUGCAUAGUAUUUAGUUA, for which the “pre-steady-state target cleavage rate” value amounted to 0.085 ± 0.014 in experiment [1] (setting [3]), 0.00467 ± 0.0023 in experiment [1] (setting [4]) and 0.00326 ± 0.0026 in experiment [2].
For UCCUCCUACAGCUUGCAUACUAUUUAGUUA the same measures were 0.088 ± 0.013, 0.00383 ± 0.0021 and 0.00904 ± 0.0032.
For UCCUGCUACAGAUUGCAUAGUAUUUAGUUA the same measures were 0.299 ± 0.015, 0.0107 ± 0.0034 and 0.0138 ± 0.0034.
Consider UCCUGCUACUCGUUGCAUAGUAUUUAGUUA, for which the “pre-steady-state target cleavage rate” value is 0.242 ± 0.014 in experiment [1] (setting [3]), 0.0082 ± 0.0022 in experiment [1] (setting [4]) and 0.00936 ± 0.0038 in experiment [2].
For UCCUGCUACUGCUUGCAUAGAAUUUAGUUA the same measures were 0.045 ± 0.0093, 0.00256 ± 0.002 and 0.00563 ± 0.002.
For UCCUGCUACACGCUUGCAUAGUAUUUAGUUA, the entries for the “pre-steady-state target cleavage rate” value in experiment [1] (setting [3]), in experiment [1] (setting [4]) and in experiment [2] were 0.218 ± 0.032, 0.00682 ± 0.0029 and 0.00609 ± 0.0019, respectively.
